D2 PAM-1: potentiates the human D2 dopamine receptor allosterically | P14416 | potentiation, % (test concentration not listed) | DiscoveRx D2 beta-arrestin cells, luminescence, 90 min; 100% = 57 uM dopamine signal | 360,000 tested, 0.23% active; in the data active = potentiation above about 50%; inconclusive = mostly about 30% to 49%
Target sequence (P14416 whole entry, looked up): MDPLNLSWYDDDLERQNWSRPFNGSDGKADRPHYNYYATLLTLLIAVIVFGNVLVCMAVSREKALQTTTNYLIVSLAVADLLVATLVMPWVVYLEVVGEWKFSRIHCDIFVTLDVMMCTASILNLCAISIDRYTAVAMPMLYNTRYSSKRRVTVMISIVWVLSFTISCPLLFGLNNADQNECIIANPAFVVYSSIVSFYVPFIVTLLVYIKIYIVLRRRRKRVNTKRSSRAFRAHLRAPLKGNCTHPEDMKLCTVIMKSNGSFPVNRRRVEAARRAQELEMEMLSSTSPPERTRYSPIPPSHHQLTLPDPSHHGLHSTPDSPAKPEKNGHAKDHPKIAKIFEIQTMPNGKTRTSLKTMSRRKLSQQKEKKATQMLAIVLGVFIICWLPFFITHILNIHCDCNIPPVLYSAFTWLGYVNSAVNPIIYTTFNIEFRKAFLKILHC
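PathHunter D2 cells, attached overnight at 37 deg C, received compound in DMSO plus dopamine at EC20 (50 nM final) for 90 min at 37 deg C. Beta-arrestin recruitment was read as luminescence after 1 h with detection reagent at ambient temperature.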
D2 PAM-2: positively modulates the human D2 dopamine receptor allosterically; HEK293 T-REx D2, calcium flux, EC20 dopamine potentiation; potentiation, % at 10 µM; 340,000 tested, 0.34% active; AID 485347;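 active = potentiation over 3 SD above the plate norm, cut at about 30% in these data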; also: 0% is about no effect
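Primary screen. Calcium kinetics in induced HEK293 T-REx D2 cells: compound pre-addition 180 s, EC20 dopamine, 180 s more.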
D2 ag-1: activates the human D2 dopamine receptor; P14416; DiscoveRx PathHunter D2 beta-arrestin, luminescence, 90 min; 100% = 57 uM dopamine signal; activation, % (concentration not given with the values); 360,000 tested, 0.084% active; in the data active = activation above about 40%; inconclusive = between about 15% and that limit
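DiscoveRx PathHunter D2 beta-arrestin cells (2,100/well) attached overnight, then compound-stimulated 90 min at 37 C in HBSS/10 mM HEPES/0.1% Tween-20 buffer; beta-galactosidase complementation read by luminescence after 1 h at ambient temperature. Dopamine 57 uM final (EC100) as control.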
D2 ag-2: activates the human D2 dopamine receptor; AID 485358; P14416; 340,000 tested, 0.53% active; HEK293 T-REx D2 cells, calcium flux agonist mode; activation, % at 2 µM;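 active = activation over 3 SD above normal in the single-dose calcium agonist read, cut at about 30% in these data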; also: 0% is about no effect
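Tetracycline-induced HEK293 T-REx cells with force-coupled D2 receptor, plated overnight at 30 C, loaded with no-wash calcium dye. After a 10 s baseline, compound was pin-added and calcium flux read kinetically for 180 s; calcium rises flagged agonists.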
D2 antag: antagonizes the human D2 dopamine receptor; P14416; HEK293 TREx D2 cells, calcium flux, dopamine EC80; inhibition, % at 10 µM; 340,000 tested, 2% active; in the data active = inhibition above about 30%; inactive = below that, where a call was filed; also: 0% is about no effect
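Tetracycline-induced HEK293 TREx cells expressing D2 receptor forced-coupled to calcium signalling, loaded with no-wash calcium dye. Compounds added and calcium flux read 180 s, then dopamine added at EC80 and read a further 180 s.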
* hit, by the source's call; ? = inconclusive; / = not tested or not shown. A selection: hits, their analogues and other compounds. The true share with any hit is near 2.4%.

SMILES	D2 PAM-1	D2 PAM-2	D2 ag-1	D2 ag-2	D2 antag
CC(=O)Nc1ccc(N2CCCC2)cc1	-9.8	-15.3	1.0	0.3	-13.6
CCCCN1C(=O)/C(=C/C=C2\Oc3ccccc3N2CC)SC1=S	-8.1	-5.4	1.9	61.1*	-7.1
CC1(C)C(c2ccccc2)=[N+]([O-])C2(CCCCC2=O)N1O (stereo not drawn)	21.4	4.4	6.1	-0.5	33.4*
N/C(=N\OC(=O)c1ccc(Cl)cc1Cl)c1ccccc1	?	-1.2	?	-0.6	14.6
CCOc1cccc2sc(N3CCN(C(=O)c4ccc5c(c4)CCCC5)CC3)nc12	/	16.9	/	-1.7	/
OCC1(CCc2ccccc2)CCN(Cc2cnc(N3CCCC3)s2)CC1	-34.3	/	-3.2	/	/
Cc1ccc(NC(=O)CC2S/C(=N/N=C/c3ccco3)NC2=O)cc1Cl (stereo not drawn)	-9.5	-1.6	0.4	0.7	32.7*
Cc1cccc(C)c1OCC(=O)OCC(=O)c1ccc2c(c1)NC(=O)CO2	6.1	-5.4	-1.4	0.7	30.2*
CCc1ccc(NC(=O)Cn2ccn(-c3ccc(C)c(C)c3)c(=O)c2=O)cc1	/	9.1	/	0.4	/
COC(=O)c1cc(Cl)c(NC(=O)c2cc3ccccc3o2)cc1OC	-11.1	-5.2	-0.5	0.9	32.4*
CCn1cc(C(=O)NCc2ccc(Cl)cc2)c(=O)c2cc(S(=O)(=O)N(C)C)ccc21	0.5	0.2	-4.8	-0.5	32.1*
COc1cc(/C=N/Nc2cc(C)nc(NS(=O)(=O)c3ccc(C)cc3)n2)ccc1O	-1.1	11.9	1.8	-1.4	1.1
CC(=O)Nc1ccc(C(=O)COC(=O)c2c(C)noc2C)c(F)c1	-23.5	-4.0	1.2	-0.6	-36.5
COC(=O)c1scc(-c2ccc(C)cc2)c1S(=O)(=O)Nc1cc(C)c(Cl)cc1OC	/	-0.8	/	-0.2	/
CSc1cccc(CN2CCN(CCc3ccccc3)C(CCO)C2)c1 (stereo not drawn)	-42.3	-30.2	-2.5	-0.2	26.5
Cc1ccc(CNC(=O)c2ccc(Nc3nc4ccccc4n4nnnc34)cc2)cc1	/	-3.3	/	0.7	/
CC(C)Cc1nnc(NS(=O)(=O)Cc2ccccc2)s1	0.1	6.2	0.3	-0.4	32.0*
COc1ccc2c(c1)c1c(c(=O)n(-c3ccc(C)cc3)c(=O)n1CC(=O)N1CCCC1)n2C	/	5.3	/	0.9	/
CN(C)S(=O)(=O)c1cc(NC(=O)CNCc2ccc(F)cc2)ccc1Cl	-26.5	-26.2	1.0	0.0	43.8*
N#C/C(=C/c1ccc(-c2ccc(S(N)(=O)=O)cc2)o1)c1nc2ccccc2s1	24.6	1.0	11.0	115.5*	25.2
Nc1nn(-c2ccccc2)nc1C(=O)OCc1ccccc1Br	/	-8.1	/	-0.3	/
CN(CC1CCOCC1)C(=O)c1ccc2nc(Cc3cccc(Cl)c3)oc2c1	12.1	10.8	2.9	/	/
Cc1cccc(C)c1OC(=O)CSc1nnc(-c2cccs2)o1	/	-2.0	/	0.7	/
O=c1[nH]c(=O)n(C2CCCO2)cc1F (stereo not drawn)	-0.7	1.9	6.2	-0.6	32.1*
c1ccc(-c2nc3nonc3nc2-c2ccccc2)cc1	74.2*	11.7	?	0.6	40.8*
SMILES	D2 PAM-1	D2 PAM-2	D2 ag-1	D2 ag-2	D2 antag
CCOc1nc(C)ccc1-c1noc(-c2ccccn2)n1	-20.0	11.8	-1.1	2.3	-7.9
CCOc1ccc(N(CC)S(=O)(=O)N2CCCC(C(=O)Nc3cc(Cl)ccc3C)C2)cc1 (stereo not drawn)	/	2.5	/	0.2	/
CCOC(=O)C1(CCOc2ccccc2)CCN(Cc2ccc(COC)o2)CC1	-15.2	-13.9	-2.3	-0.9	-3.1
CCOC(=O)N1CCN(C(=O)CNC(=O)c2nn(-c3ccc(OC)c(Cl)c3)c(=O)c3ccccc23)CC1	19.3	42.6*	13.3	-1.3	-7.4
CCN1CCN(CCCN(Cc2ccco2)C(=S)Nc2ccc(C)c(Cl)c2)CC1	-19.2	-5.5	1.8	2.4	-15.4
Cc1cccc(CSc2ncccc2C(=O)O)c1	-2.6	5.3	1.3	0.6	-20.0
COc1ccccc1CNC(=O)c1c[nH]c2ccc(S(=O)(=O)Nc3cc(C)cc(C)c3)cc2c1=O	/	2.6	/	/	/
CCn1cc2nc(SCC(=O)Nc3cc(OC)ccc3OC)n(Cc3ccc(Cl)cc3)c(=O)c2n1	/	11.5	/	0.2	/
CCCCCOc1ccc(NC(=O)Cn2c(-c3nonc3N)nc3ccccc32)cc1	/	-2.3	/	1.0	/
N#Cc1c(-c2ccccc2)nc(SCc2cccc(Cl)c2)[nH]c1=O	0.9	0.3	1.7	-1.4	30.4*
COc1ccc(C2Nc3ccccc3-n3c(-c4ccccc4)c4c(=O)n(C)c(=O)n(C)c4c32)cc1 (stereo not drawn)	/	-0.5	/	/	/
COc1ccc2nc3cc(Cl)ccc3c(Nc3cc(C(C)C)c(O)cc3C)c2c1	-10.2	-23.5	9.8	-0.6	31.3*
CCOC(=O)C1(Cc2ccccc2)CCN(Cc2cnn(CC)c2)CC1	-5.7	-3.8	1.4	0.3	6.7
Cc1ccc(C(C)C)c(OCCCN2CCc3ccccc3C2)c1	-72.2	-29.4	-3.2	-0.3	30.5*
Cc1ccc(NC(=O)C2CCN(S(=O)(=O)c3ccc4c(c3)NC(=O)C(C)S4)CC2)cc1C (stereo not drawn)	-36.2	-19.7	-0.2	0.8	57.7*
Cc1nc2sccn2c(=O)c1S(=O)(=O)N1CCN(c2ccccc2)CC1	1.5	-2.5	-2.2	0.0	5.0
CCCN(CCC)C(=O)Cn1c(=O)n(-c2ccccc2)c(=O)c2c3c(sc21)CCCC3	/	-1.5	/	-0.3	/
Fc1ccc(NC(=S)NC2CC3CCC(C2)N3Cc2ccco2)cc1 (stereo not drawn)	-16.3	/	-3.1	/	/
CCOc1ccc(NC(=O)Cn2c(=O)c(CNc3ccc(OC)cc3)cc3ccc(OC)cc32)cc1	/	0.0	/	-0.3	/
CCNC(=S)N(CCc1c(C)[nH]c2ccc(Cl)cc12)Cc1cccnc1	-10.0	-3.5	2.6	17.8	2.7
NC(=O)c1ccc(C(F)(F)F)n(Cc2cccc(Cl)c2)c1=O	-1.3	3.9	1.5	0.6	31.9*
CCN(C(=O)Cn1cnc2onc(-c3ccc(F)cc3)c2c1=O)c1cc(C)ccc1C	/	-2.0	/	0.0	/
N/C(Cc1ccc([N+](=O)[O-])cc1)=N\OC(=O)c1ccccc1Br	121.7*	-11.3	41.1*	0.5	2.8
CCN(CC(=O)Nc1cc(Cl)ccc1C)C(=O)CSCc1c(C)noc1C	-10.1	-16.4	-0.4	0.2	32.7*
CN(Cc1nc(-c2ccccn2)no1)S(=O)(=O)c1ccccc1	13.0	/	-1.1	3.6	37.5*
SMILES	D2 PAM-1	D2 PAM-2	D2 ag-1	D2 ag-2	D2 antag
COc1cccc(CNS(=O)(=O)c2ccc3c(c2)N(C)CCO3)c1	1.1	20.7	-1.2	0.0	38.8*
O=C(NCc1ccccc1CN1CCCC1)c1cc2cc(Cl)ccc2o1	-2.7	-18.6	5.5	0.3	39.9*
C/C(=N/NC(=O)c1ccc(Br)o1)c1ccncc1	-10.8	-1.2	-3.9	-0.6	38.2*
CC(=O)c1ccc(N2CCN(c3ncnc4c3nc3n4CCCC3)CC2)cc1	/	3.5	/	-0.7	/
COc1ccc(CCNC(=O)Cn2nnc(C(=O)Nc3ccc(Br)cc3)c2N)cc1OC	-2.0	56.2*	12.6	0.9	-42.7
Cc1cc(O)ccc1NC(=O)CCN1C(=O)c2ccc([N+](=O)[O-])cc2C1=O	73.3*	4.3	?	-0.5	27.5
